The record followed here is PubChem BioAssay AID651793 (National Center for Advancing Translational Sciences (NCATS), 2012).

Records with an inconclusive call do not appear. Activity calls are given as the source filed them. Calls follow the shape of the dose curve; as a rule, active = well fitted inhibition curve with a large enough effect; inconclusive = small, poorly fitted or top-dose-only effect; inactive = flat fitted curve, though single readings scatter.

This assay is described as follows: InCell qHTS Assay for Inhibitors of the mTORC1 Signaling Pathway in WT MEF Cells: Hit Validation. Particulars: WT MEF phospho-rpS6 immunofluorescence, Acumen, 24 h; series mostly up to 38.3 µM. The source says: The mammalian target of rapamycin (mTOR) is an intracellular serine/threonine kinase Aberrant regulation of mTOR signaling plays a causative role in a number of human diseases, including cancer, benign tumors such as lymphangioleiomyomatosis (LAM) and Tuberous Sclerosis Complex (TSC), and metabolic diseases such as diabetes and obesity. This project aims to identify inhibitors of ribosomal protein S6 (rpS6) phosphorylation. The phosphorylation of rpS6 is a key event downstream of mTOR activation. The assay uses a phospho-specific antibody of phospho-rpS6 to detect inhibitors of mTOR activation. Mutations in the Tsc1 and Tsc2 genes are the underlying genetic lesions responsible for TSC, causing constitutive activation of the mTORC1 pathway and leading to profound effects on cell metabolism. Aberrant metabolism in cancer has recently received significant attention as a target to develop therapeutic agents in the treatment of cancer.1 As Tsc2-/- cells have lost the ability to respond to energy and growth factor deprivation, these cells are unable to properly down regulate cellular biosynthetic processes in response to metabolic stress, and are thus extremely sensitive to glucose deprivation-induced death.2 A central goal of this project is to explore the unique cell survival and metabolic properties of cells with Tsc1 or Tsc2 by screening for compounds that selectively target the Tsc2-/- MEFs by screening both Tsc2-/- and WT MEF cell lines. We hope to better understand these aspects of TSC physiology in order to exploit them for therapeutic benefit. NIH Molecular Libraries Probe Production Centers Network [MLPCN] NIH Chemical Genomics Center [NCGC] MLPCN Grant: NS059428 Assay Submitter (PI): Blenis, John; Harvard University
For quantitative high throughput analysis of mTORC1 signaling, we developed a cell-based assay for immuno-fluorescence based detection of rpS6 phosphorylation on the Acumen Explorer that will be used a platform for the primary small molecule screen. Mouse embryonic fibroblasts (MEFs) are cultured in 1536-well plates using DMEM + 10% FBS. Twenty-four hrs after plating, test compounds (solubilized in DMSO) are delivered and incubated with the cells for 24 hrs at 37 degree Celsius. Following the incubation, media with compound is aspirated and the cells are fixed in 4% paraformaldehyde (PFA) containing PBS + 0.2% TX-100. Next, PFA is aspirated, cells are washed two times with PBS plus 0.2% TX-100 and the cells are blocked for 1 hr at room temperature (blocking buffer: LiCOR Blocking Buffer plus 0.2% TX-100). This is followed by aspiration and staining with Alexa-488 conjugated-phospho-rpS6 Ser235/236 antibody for 2 hours at room temperature (Cell Signaling Technology # 4803, 1:50 dilution in blocking buffer). Cells are washed two times with PBS plus 0.2% TX-100, and stained with 10 uM propidium iodide (PI) for 20-25 minutes for cell number measurement (1:500 dilution of Hoescht staining is also added for IN Cell imaging). The plates are scanned on the Acumen Explorer laser scanning instrument (TTP Labtech) using the 488nm laser for simultaneous excitation of the Alexa-488 and PI. The fluorescence emission from the Alexa-488 conjugated rpS6 phospho-235/236 antibody staining is selected using a […] band pass filter. Fluorescence emission from the PI stain is selected using a 575-640 nm band pass filter. The normalized phospho-S6 staining is calculated as the ratio of the integrated Alexa 488 intensity divided by the integrated PI intensity for the single concentration rapamycin control (7.5 nM) and DMSO columns. […] Inhibition of the pathway is defined based on the normalized phospho-S6 intensity in rapamycin treated cells. […]
In general terms: In qHTS, concentration-response curves come from the screen itself.
Regarding `CCN1CCN(c2cc(C)c3cc(NC(=O)c4cccc(Cl)c4)ccc3n2)CC1`, the Potency entry is “inactive”.
Next, `COc1cc(NC(=O)c2cccc(F)c2)ccc1NC(=O)c1cc2ccccc2o1`: 8.95 µM (active).
Consider `C=CCNC1=C2C[C@@H](C)C[C@H](OC)[C@H](O)[C@@H](C)/C=C(\C)[C@H](OC(N)=O)[C@@H](OC)/C=C\C=C(/C)C(=O)NC(=CC1=O)C2=O`, for which the Potency was 0.252 µM (active).
Under `CCOc1ccc(C2CC(=O)c3c([nH]c(C(=O)OCc4ccccc4)c3C)C2)cc1` (configuration not stated) stands “inactive”.
Turning to `COc1cc(Nc2nc(-c3ccc(OC)c(OC)c3)nc3ccccc23)cc(OC)c1`, the Potency entry is “inactive”.
Next, `CCN(CC)c1cc(C)c2cc(NC(=O)/C=C/c3cc(OC)c(OC)c(OC)c3)ccc2n1`: 22.5 µM (active); `O=C1CC(c2ccccc2)Cc2[nH]c(=O)c(-c3nc(-c4ccc(Cl)cc4)cs3)cc21` (configuration not stated): “inactive”; `CCN1CCN(c2cc(C)c3cc(NC(=O)/C=C/c4ccc(C)cc4)ccc3n2)CC1`: “inactive”.
Consider `CCCOc1ccc(C(=O)Nc2ccc(NC(=O)c3ccccc3)c(C)c2)cc1`, for which the Potency was 6.34 µM (active).
Under `CCOc1ccc(Nc2nc(Nc3ccc(OCC)cc3)nc(N3CCOCC3)n2)cc1` stands “inactive”; under `CCCCc1ccc(C(=O)Nc2ccc3nc(N4CCN(CC)CC4)cc(C)c3c2)cc1`, 8.95 µM (active); under `COc1ccccc1Nc1c2c(nc3ccc(NC(=O)c4ccc(N(C)C)cc4)cc13)CCCC2`, 5.65 µM (active).
Next, `CCOc1ccc(/C=C/C(=O)Nc2ccc3nc(N(CC)CC)cc(C)c3c2)cc1OC`: 10 µM (active); `COc1ccccc1Nc1c2c(nc3ccc(NC(=O)c4cccc(OC)c4OC)cc13)CCCC2`: 17.9 µM (active).
Turning to `COc1ccc(/C=C/C(=O)Nc2ccc3nc4c(c(Nc5ccc(OC)c(OC)c5)c3c2)CCCC4)cc1`, the Potency is 11.3 µM (active).
Under `Cc1cc(N2CCCCC2)nc2ccc(NC(=O)/C=C/c3ccccc3OC(C)C)cc12` stands “inactive”.
Take `COc1ccc(OC)c(C2CC(=O)c3c([nH]c(C(=O)OCc4ccc(C)cc4)c3C)C2)c1` (configuration not stated): the Potency entry is “inactive”.
Next, `CCN1CCN(c2cc(C)c3cc(NC(=O)c4cc(OC)cc(OC)c4)ccc3n2)CC1`: “inactive”; `Cc1cccc(Nc2nc(Nc3cccc(C)c3)nc(N3CCOCC3)n2)c1`: 20 µM (active); `COc1ccccc1Nc1c2c(nc3ccc(NC(=O)/C=C/c4cc(OC)c(OC)c(OC)c4)cc13)CCCC2`: 2.52 µM (active).
Consider `COc1ccc(Nc2c3c(nc4ccc(NC(=O)/C=C/c5cccc(OC)c5OC)cc24)CCCC3)cc1OC`, for which the Potency is 8.95 µM (active).
Under `CCN1CCN(c2cc(C)c3cc(NC(=O)/C=C/c4ccc(OCCC(C)C)cc4)ccc3n2)CC1` stands 3.18 µM (active); under `CCCOc1ccc(C(=O)Nc2ccc(NC(=O)c3ccccc3)c(Br)c2)cc1`, 10 µM (active); under `Cc1c(C(=O)OCCOc2ccccc2)[nH]c2c1C(=O)CC(c1ccccc1Cl)C2` (configuration not stated), “inactive”.
Next, `Cc1cc(N2CCN(C)CC2)nc2ccc(NC(=O)c3ccc(C(C)(C)C)cc3)cc12`: 15.9 µM (active).
Under `COc1cc(-c2nc3ncccn3c2Nc2ccc(C)cc2C)ccc1O` stands “inactive”; under `O=C1CC(c2ccccc2)Cc2[nH]c(=O)c(-c3nc(-c4cccc(Cl)c4)cs3)cc21` (configuration not stated), “inactive”.
